Experiment [1] concerns the target Cellular tumor antigen p53 (Homo sapiens) (UniProt P04637). The experiment can be described thus: TOX21_p53_BLA_p2_ratio: Tox21 HCT-116 p53 Agonism Beta-lactamase Assay, Ratio, Phase 2 (AID 2283592). The procedure, abridged: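 In this cell-based reporter format, HCT116 cells were dosed with chemicals delivered from DMSO by 217-fold dilution and incubated 16 h at 37C. Emission at 460 and 530 nm after 2 h CCF4-AM loading provided the ratio, fitted upward versus DMSO.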

Experiment [2] is described as follows: TOX21_p53_BLA_p3_viability: Viability Assessment in the Tox21 HCT-116 p53 Agonism Beta-lactamase Assay, Phase 3 (AID 2283593).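 Further: cells exposed to compound for 16 h before reading.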 The procedure, abridged: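 HCT-116 cells (4000/well) rested 5 h at 37C, then got DMSO compounds by pin tool (217-fold dilution) for 16 h at 37C, 5% CO2. After the bla read, CellTiter-Glo was added and luminescence read at 30 min, room temperature.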

Experiment [3] concerns the target Cellular tumor antigen p53 (Homo sapiens) (UniProt P04637). The experiment can be described thus: TOX21_p53_BLA_p3_ratio: Tox21 HCT-116 p53 Agonism Beta-lactamase Assay, Ratio, Phase 3 (AID 2283596). The procedure, abridged:
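HCT116 p53-bla cells (4000/well) given compound in DMSO (217-fold dilution) after 5 h, incubated 16 h at 37C. CCF4-AM substrate 2 h at room temperature; 460/530 nm emission ratio, gain fitted against DMSO.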

Experiment [4] shares this target. The experiment can be described thus: TOX21_p53_BLA_p5_ratio: Tox21 HCT-116 p53 Agonism Beta-lactamase Assay, Ratio, Phase 5 (AID 2283599). The procedure, abridged: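 HCT-116 cells carrying a p53-inducible beta-lactamase reporter were seeded at 4000 cells/well and dosed after 5 h with compound in DMSO (217-fold dilution). After 16 h at 37C, CCF4-AM substrate was added for 2 h, and the 460/530 nm emission ratio was scored as gain-of-signal versus DMSO.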

A short description of experiment [5]: TOX21_p53_BLA_p4_viability: Viability Assessment in the Tox21 HCT-116 p53 Agonism Beta-lactamase Assay, Phase 4 (AID 2283597).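 Further: hits lower the luminescence signal meaning cytotoxicity.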 In a few lines: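 We seeded HCT116 p53 reporter cells at 4000/well and waited 5 h. We then added compounds in DMSO at a 217-fold dilution and incubated for 16 h. Viability was read as CellTiter-Glo luminescence after 30 min at RT.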

Experiment [6] is described as follows: TOX21_p53_BLA_p5_viability: Viability Assessment in the Tox21 HCT-116 p53 Agonism Beta-lactamase Assay, Phase 5 (AID 2283600). In a few lines:
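Compounds, pinned from DMSO at 217-fold dilution, were left on the cells for 16 h. The viability endpoint was ATP content measured by CellTiter-Glo luminescence, where falling signal reflects cytotoxicity.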

For experiment [7], the target named is Cellular tumor antigen p53 (Homo sapiens) (UniProt P04637). Put plainly: TOX21_p53_BLA_p4_ratio: Tox21 HCT-116 p53 Agonism Beta-lactamase Assay, Ratio, Phase 4 (AID 2283601). The procedure, abridged: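 HCT116 cells carrying an inducible beta-lactamase reporter were plated at 4000 cells/well, rested 5 h, then exposed to compounds in DMSO (217-fold dilution) for 16 h at 37C. CCF4-AM substrate was loaded 2 h at room temperature; 460/530 nm emission ratio scored gain-of-signal versus DMSO.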

The target of experiment [8] is PGR (gene 5241) (UniProt P06401). The experiment can be described thus: TOX21_PR_BLA_Followup_Agonist_ratio: Tox21 HEK293 Progesterone Receptor (PR) Agonism Beta-lactamase Follow-Up Assay, Ratio (AID 2283933). The procedure, abridged:
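HEK293T PR-UAS-bla, 2% CS-FBS; 6 hr preincubation, cpd/DMSO pinned, 16 hr 37C/5% CO2; LiveBLAzer B/G 2 hr RT; FRET ch2/ch1 ratio, agonist direction vs DMSO. Viability by CellTiter-Glo in same wells.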

Experiment [9] shares this target. The experiment can be described thus: TOX21_PR_BLA_Followup_Antagonist_ratio: Tox21 HEK293 Progesterone Receptor (PR) Antagonism Beta-lactamase Follow-Up Assay, Ratio (AID 2283934). In a few lines: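 HEK293T PR-UAS-bla, 2% CS-FBS; 6 hr plating, then cpd + R5020 (1 nM final), 16 hr 37C/5% CO2. B/G FRET substrate 2 h RT. Ratio ch2/ch1 vs DMSO; CellTiter-Glo viability multiplexed, autofluorescence checked.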

Experiment [10] is described as follows: TOX21_PR_BLA_Followup_Agonist_viability: Viability Assessment in the Tox21 HEK293 Progesterone Receptor (PR) Agonism Beta-lactamase Follow-Up Assay (AID 2283935).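 Further: signal loss means lower viability so actives are cytotoxic.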 In a few lines: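 HEK293T PR-UAS-bla, 3,000 cells/well, 2% CS-FBS; 6 hr pre-incubation; cpd in DMSO, 16 hr 37C; LiveBLAzer 2 hr RT, then CellTiter-Glo 30 min RT, luminescence. Decrease = lost viability.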

The target in experiment [11] is PGR (gene 5241) (UniProt P06401). The experiment can be described thus: TOX21_PR_LUC_Followup_Agonist: Tox21 HEK293 Progesterone Receptor (PR) Agonism Luciferase Follow-Up Assay (AID 2283937; active means hit-call score of the fitted dose curve at least 0.9, where 1 is the maximum; inactive means score below 0.9). In a few lines:
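Cells: HEK293-PR-A-luc, 3,000/well, 10% charcoal-stripped FBS assay medium. Compound added after 5 h; 16 h, 37C, 0% CO2. ONE-Glo luciferase, luminescence. Positive fit vs DMSO.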

Experiment [12] shares this target. The experiment can be described thus: TOX21_PR_LUC_Followup_Antagonist: Tox21 HEK293 Progesterone Receptor (PR) Antagonism Luciferase Follow-Up Assay (AID 2283938).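 Further: curve fitted upward as signal gain over DMSO baseline despite antagonist label.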 The procedure, abridged: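 Luminescence from ONE-Glo reagent, measured after 30 min at room temperature, served as readout. Cells (HEK293 carrying PR-A-luc) had been treated 16 h at 37C with DMSO-dissolved compounds. Activity was fitted against DMSO controls.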

The nature of experiment [13]: TOX21_PR_LUC_Followup_Antagonist_viability: Viability Assessment in the Tox21 HEK293 Progesterone Receptor (PR) Antagonism Luciferase Follow-Up Assay (AID 2283940). The procedure, abridged:
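Multiplexed viability counter-screen: after 5 days in charcoal-stripped-FBS medium, HEK293-PR-A-luc cells are plated, pinned with DMSO-dissolved compounds for 16 h at 37C, and ATP content is quantified luminescently via CellTiter-Glo.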

Experiment [14] can be described thus: TOX21_PR_LUC_Followup_Agonist_viability: Viability Assessment in the Tox21 HEK293 Progesterone Receptor (PR) Agonism Luciferase Follow-Up Assay (AID 2283941).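 Further: loss of signal means cytotoxicity so actives lower viability.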 The procedure, abridged:
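Cells were kept 5 days in charcoal-stripped serum medium before plating HEK293-PR-A-luc at 3,000 cells/well. After 5 h they received DMSO-dissolved compound and incubated 16 h at 37C. Viability was taken from CellTiter-Glo ATP luminescence.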

Results filed as inconclusive are left out. Calls of active or inactive are those of the source. How the source made its calls, unless noted: active means hit-call score of the fitted dose curve at least 0.9, where 1 is the maximum; inconclusive means response in the unintended direction; inactive means score below 0.9.

Sequence of Cellular tumor antigen p53 (Homo sapiens) (P04637 whole entry, looked up): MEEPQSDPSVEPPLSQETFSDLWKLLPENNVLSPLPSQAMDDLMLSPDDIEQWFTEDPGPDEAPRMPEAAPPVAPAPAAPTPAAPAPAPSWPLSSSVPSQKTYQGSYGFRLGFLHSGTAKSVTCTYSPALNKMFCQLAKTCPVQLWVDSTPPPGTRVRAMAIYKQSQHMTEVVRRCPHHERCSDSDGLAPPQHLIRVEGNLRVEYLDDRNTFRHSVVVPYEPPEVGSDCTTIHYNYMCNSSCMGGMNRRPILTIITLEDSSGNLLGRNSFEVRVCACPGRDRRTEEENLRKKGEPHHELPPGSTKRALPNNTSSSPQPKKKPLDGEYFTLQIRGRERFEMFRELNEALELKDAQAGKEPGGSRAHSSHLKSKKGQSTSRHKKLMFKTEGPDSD
Sequence of PGR (gene 5241) (P06401 whole entry, looked up): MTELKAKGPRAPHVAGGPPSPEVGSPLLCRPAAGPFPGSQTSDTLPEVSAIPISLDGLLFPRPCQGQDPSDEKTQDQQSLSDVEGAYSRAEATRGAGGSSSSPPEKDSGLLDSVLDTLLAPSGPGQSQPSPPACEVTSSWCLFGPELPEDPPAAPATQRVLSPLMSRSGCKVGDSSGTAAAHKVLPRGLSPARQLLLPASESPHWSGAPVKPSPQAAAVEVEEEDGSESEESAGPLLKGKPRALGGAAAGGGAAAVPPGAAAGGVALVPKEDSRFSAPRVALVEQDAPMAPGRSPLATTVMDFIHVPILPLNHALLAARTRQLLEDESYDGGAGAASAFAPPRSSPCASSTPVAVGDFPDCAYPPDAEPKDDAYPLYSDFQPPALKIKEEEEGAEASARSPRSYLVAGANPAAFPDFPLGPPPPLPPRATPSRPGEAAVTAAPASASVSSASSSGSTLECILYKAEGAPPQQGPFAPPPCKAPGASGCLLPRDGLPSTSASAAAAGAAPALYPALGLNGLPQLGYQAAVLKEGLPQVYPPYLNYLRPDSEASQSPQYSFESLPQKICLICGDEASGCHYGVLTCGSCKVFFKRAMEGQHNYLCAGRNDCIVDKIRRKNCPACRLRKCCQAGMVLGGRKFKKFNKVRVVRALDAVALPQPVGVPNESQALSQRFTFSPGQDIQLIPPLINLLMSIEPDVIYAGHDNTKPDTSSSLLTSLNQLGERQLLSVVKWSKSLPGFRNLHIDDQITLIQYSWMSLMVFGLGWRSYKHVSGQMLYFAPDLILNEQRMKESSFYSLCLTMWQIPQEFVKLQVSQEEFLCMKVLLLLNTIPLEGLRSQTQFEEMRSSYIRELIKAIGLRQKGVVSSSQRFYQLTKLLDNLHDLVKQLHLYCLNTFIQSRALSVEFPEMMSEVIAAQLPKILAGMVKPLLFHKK

As for `O=C(O)C(Br)CBr` (centres undefined), the outcome in experiment [1], in experiment [2], in experiment [3] and in experiment [4] was inactive.
For the molecule `O=C1C=C2C=C[C@@H]3C[C@@]2(O1)[C@H]1CCCCN31`, the result in [1], in experiment [2], in experiment [3], in experiment [5], in experiment [4] and in experiment [6] was inactive.
With `CC1CN1` (centres undefined), the result in [1], in [2], in experiment [3] and in experiment [5] was inactive.
Consider `CC(C)NC(C)C`, for which the result in experiment [1], in experiment [2], in experiment [3], in experiment [4], in experiment [6] and in [7] was inactive.
On to `Nc1n[nH]c(N)n1`, for which the result in experiment [1], in [2], in [3] and in experiment [6] was inactive.
As for `BrCC(Br)(Br)Br`, the concentration at half-maximal activity (AC50) in [1] is 84.7 µM (active); in [3], 13.1 µM (active). Besides, the molecule was classed as inactive in experiment [2], in [4], in [6] and in [7].
Consider `CNN`, for which the result in experiment [1], in [2], in experiment [5] and in experiment [6] was inactive.
For `COC1=CC(=O)O[C@@H](/C=C/c2ccccc2)C1`, the outcome in [1], in experiment [2], in [5], in experiment [6] and in [7] was inactive.
For the molecule `Clc1ccc2ccccc2c1`, the result in experiment [1], in [2], in experiment [3], in [4] and in experiment [7] was inactive.
In the case of `CCCCC(CC)COC(=O)OOC(C)(C)C` (centres undefined), the outcome in experiment [1], in experiment [2], in experiment [3], in experiment [4] and in [7] was inactive.
Consider `C[N+](C)(C)CCOC(=O)C(O)(c1ccccc1)c1ccccc1`, for which the outcome in experiment [1], in experiment [2], in [5], in experiment [6] and in [7] was inactive.
For the molecule `Cc1cccc(Cc2cnc[nH]2)c1C`, the result in [1], in experiment [2], in experiment [3], in experiment [4], in experiment [6] and in experiment [7] was inactive.
In the case of `N#CC(C#N)=Cc1ccc(O)c(O)c1`, the outcome in [1], in experiment [2], in experiment [3], in experiment [4], in [6] and in experiment [7] was inactive.
For the molecule `C=C1C[C@@H]2[C@H](CC[C@]3(C)C(=O)CC[C@@H]23)[C@@]2(C)C=CC(=O)C=C12`, the outcome (in [1]; in experiment [2]; in experiment [3]; with PGR (gene 5241) [8]; in experiment [10]; in the experiment with PGR (gene 5241) [11]) was inactive. Besides, the call (with PGR (gene 5241) [12]; in experiment [13]; in [14]) was inactive. Besides, in the experiment with PGR (gene 5241) [9], the AC50 was 23 µM (active).
With `C#CC(C)(O)CC` (centres undefined), the outcome in experiment [1], in [2], in experiment [5], in [4], in experiment [6] and in experiment [7] was inactive.
As for `CCOC(=O)C(Cl)C(C)=O` (centres undefined), the result in [1], in [2], in experiment [3], in experiment [4], in experiment [6] and in experiment [7] was inactive.
Consider `Cn1cc(C2=C(c3cn(C4CCN(Cc5ccccn5)CC4)c4ccccc34)C(=O)NC2=O)c2ccccc21`, for which the result in experiment [1], in experiment [2], in experiment [4] and in [7] was inactive. In experiment [3], the AC50 was 12 µM (active).
As for `CN=CNc1ccc(C)cc1C`, the result in experiment [1], in experiment [2], in experiment [3], in experiment [4], in [6] and in [7] was inactive.
For the molecule `O=C(Cl)c1ccccc1F`, the result in experiment [1], in experiment [2], in experiment [5], in [4] and in [6] was inactive.
On to `Brc1c(Br)c(Br)c(Br)c(Br)c1Br`, for which the outcome in experiment [1], in experiment [2], in [5], in [4] and in experiment [6] was inactive.
